Data on 40 molecules can be found in PubChem BioAssay (EPA / NIEHS).

The source made the active and inactive calls. Rule for the calls: active = hit-call score of the fitted dose curve at least 0.9, where 1 is the maximum; inactive = score below 0.9.

Read-out in the test: Matrix Metallopeptidase 1 (MMP1), MMP1 (gene 4312)
Briefly: BSK_hDFCGF_MMP1: BioMAP Diversity Plus: hDFCGF Assay for Matrix Metallopeptidase 1 (MMP1) Biomarker Activity (AID 2283064). Conditions: primary human foreskin fibroblasts; actives raise or lower the signal. Here is the method: BSK_hDFCGF is a cell-based, multiplexed-readout assay that uses foreskin fibroblast, a human skin primary cell, with measurements taken at 24 hours after chemical dosing in a 96-well plate.BSK_hDFCGF_MMP1 is an assay component measured in the BSK_hDFCGF assay. It measures MMP-1 antibody related to regulation of gene expression using ELISA technology.Data from the assay component BSK_hDFCGF_MMP1 was analyzed into 1 assay endpoint. This assay endpoint, BSK_hDFCGF_MMP1, was analyzed with bidirectional fitting relative to DMSO as the negative control and baseline of activity. Using a type of binding reporter, gain or loss-of-signal activity can be used to understand changes in the signaling as they relate to the gene MMP1. Furthermore, this assay endpoint can be referred to as a primary readout, because this assay has produced multiple assay endpoints where this one serves a signaling function. To generalize the intended target to other relatable targets, this assay endpoint is annotated to the protease intended target family, where the subfamily is matrix metalloproteinase.
The levels of cell surface (or secreted, indicated by the prefix "s") biomarker endpoints were measured by ELISA. Overt cytotoxicity to cells in confluent adherent cultures (all systems other than the BT system) was assessed by measuring total protein levels using sulforhodamine B (SRB) staining in parallel cultures at the time of biomarker measurements, indicated as SRB endpoints. For proliferation assays for adherent cell types, individual cell types are cultured at sub-confluence and relative cell numbers quantified by SRB staining at time points optimized for each system (48 h: 3C and CASM3C systems; 72 h: BT and HDF3CGF systems; 96 h: SAg system). SRB was performed by staining cells with 0.1% SRB after fixation with 10% TCA and reading wells at 560 nm.Viability and proliferation of PBMC (T cells) was quantified by Alamar Blue reduction for the SAg and BT systems. For PBMC viability (referred to as PBMC Cytotoxicity within the assay endpoint names), cells were plated (75,000/well in a 96-well plate) and then chemical samples added for 1 h before addition of activators, SEB and TSST-1 (20 ng/mL final concentration each). Cells were incubated for 90 h. Then, Alamar Blue (20 uL/well) (Invitrogen, Cat DAL1100) was added for 6 h, and the plates were read with a fluorescence microplate reader at 546/580 nm (excitation/emission). For PBMC proliferation, cells were plated and activated as above but incubated for only 16 h prior to addition of Alamar Blue. Plates were read after 6 h.
On to `CC[C@H]1CC[C@H](NCc2cc3c(cc2OC)[C@H]2C[C@H]2C(=O)N3C)[C@H](c2ccccc2)N1`, for which the outcome was inactive.
Same read-out and setting: the same measure for `CC(C)CCO`: “inactive”.
Turning to `On1ccccc1=S`, the AC50 is 1.35 µM (active).
Turning to `C=CC(=C)CCC=C(C)C`, the outcome was inactive.
With `O=C(O)c1cc(N=Nc2ccc(S(=O)(=O)Nc3ccccn3)cc2)ccc1O`, the result was inactive.
On to `CC[C@H](C)C(=O)O[C@H]1C[C@@H](C)C=C2C=C[C@H](C)[C@H](CC[C@@H]3C[C@@H](O)CC(=O)O3)[C@H]21`, for which the AC50 was 36.6 µM (active).
Regarding `C1=CCCC=CCCC=CCC1`, the outcome was inactive.
On to `CCOC(=O)CC(CC(=O)OCC)(OC(C)=O)C(=O)OCC`, for which the outcome was inactive.
Still for that read-out and setting: the same measure for `O=c1[nH]c2ccc(S(=O)CCN3CCC(Cc4ccc(F)cc4)CC3)cc2o1` (stereo not given): “inactive”; for `CC(O)CN(CCN(CC(C)O)CC(C)O)CC(C)O` (stereo not given): “inactive”.
Still for that read-out and setting: the entry for `CC(C)=CCCC(C)CCO` (stereo not given) is “inactive”.
Still for that read-out and setting: the entry for `CC(C)CCCCCCCOC(=O)CCCCC(=O)OCCCCCCCC(C)C` is “inactive”.
`CNS(=O)(=O)c1cc(C(=O)N2CCC(CCN3C4CCC3CC(n3c(C)nc5ccccc53)C4)(c3cccc(F)c3)CC2)c(Cl)cc1F` (stereo not given): the outcome was inactive.
`COCCOCCOCCOC`: the result was inactive.
Take `C1N2CN3CN1CN(C2)C3`: the result was inactive.
On to `Cn1c(=O)c2c(ncn2C)n(C)c1=O`, for which the result was inactive.
In the case of `Cc1ccc(C)c(O)c1`, the result was inactive.
For `COc1ccc2sc(C(=O)Nc3nnn[nH]3)c(OC(C)C)c2c1`, the AC50 is 13.9 µM (active).
On to `COc1ccc(-n2nc(C(F)F)cc2-c2ccc(S(C)=O)cc2)cc1` (stereo not given), for which the outcome was inactive.
The same measure, in the same setting: the entry for `CNCc1ccc(NC(=O)c2c[nH]c3c2C(=O)CCC3)cc1` is “inactive”; for `CC/C(=C\C(=N/O)C(N)=O)C(C)[N+](=O)[O-]` (stereo not given) it is “inactive”; for `CC(C)=CCC/C(C)=C\CO` it is “inactive”.
Still for that read-out and setting: the entry for `CCn1nc(Cc2ccccc2)cc1C1CCN(C[C@H]2C[C@H](N(C)[C@@H](C(=O)O)C(C)C)C[C@@H]2c2cccc(F)c2)CC1` is “inactive”.
Same read-out and setting: the entry for `Cc1ccc(O)cc1` is “inactive”.
With `COC(=O)CC(=O)OC`, the result was inactive.
Regarding `Oc1ccc2c(c1)-c1ccccc1C2`, the result was inactive.
The same measure, in the same setting: the entry for `CCCCCCCCCCCCCCCO` is “inactive”.
As for `CCCCCCc1ccc(O)cc1O`, the AC50 is 37.9 µM (active).
As to `Cc1[nH]cnc1C[C@H]1CCc2c(C)c3ccccc3n2C1=O`, the result was inactive.
On the same count and under the same terms, the same measure for `COC(=O)c1ccccc1O`: “inactive”; for `Cc1ccc(S(=O)(=O)O)cc1C`: “inactive”.
Same read-out and setting: the entry for `CC[C@H]1OC(=O)[C@H](C)[C@@H](O[C@H]2C[C@@](C)(OC)[C@@H](O)[C@H](C)O2)[C@H](C)[C@@H](O[C@@H]2O[C@H](C)C[C@H](N(C)C)[C@H]2O)[C@](C)(O)C[C@@H](C)C(=O)[C@H](C)[C@@H](O)[C@]1(C)O` is “inactive”; for `COC(=O)c1c(Cl)c(Cl)c(C(=O)OC)c(Cl)c1Cl` it is “inactive”.
On the same count and under the same terms, the entry for `CC(=O)c1ccc2c(c1)[C@H](NC(=O)c1ccc(F)cc1)[C@@H](O)C(C)(C)O2` is “inactive”.
On to `CCCN(C1CCN(C(=O)C2CCNCC2)CC1)[C@@H]1CCc2ccc(OC)cc2C1`, for which the outcome was inactive.
With `CCOCCO`, the result was inactive.
Still for that read-out and setting: the entry for `CC(C)c1cccc(C(C)C)c1N1C(=O)c2ccc(O)cc2C1=O` is “inactive”.
Regarding `COc1ccc(/C=C/S(=O)(=O)NC(=O)c2ccc(C)cc2Cl)cc1`, the result was inactive.
On to `Cn1cnc([N+](=O)[O-])c1Sc1ncnc2nc[nH]c12`, for which the outcome was inactive.
On the same count and under the same terms, the same measure for `O=C(NS(=O)(=O)/C=C/c1ccccc1)c1ccc(F)cc1Cl`: “inactive”.

A word on the AC50: it is the concentration at which the activity in the assay is half-maximal.
